From PubChem BioAssay AID588855 (National Center for Advancing Translational Sciences (NCATS), 2011)
About 5,000 (1.2%) of roughly 410,000 compounds were called active. Another 13% or so got no clear call; they are omitted. Calls follow the shape of the dose curve; as a rule, active = well fitted inhibition curve with a large enough effect; inconclusive = small, poorly fitted or top-dose-only effect; inactive = no such curve, though single readings can be large or run the other way. Only a selection was taken, and actives are over-represented in it overall.

assay: qHTS for Inhibitors of TGF-b; conditions: HepG2 CAGA-GFP TGF-b/SMAD3 reporter, GFP fluorescence, 18 h, TGF-beta stimulated, 500 pg/mL final; series mostly up to 46.1 µM; activity, negative = inhibition: at the top concentration; also: nearly all actives have a fitted effect of over 65% in size
How it was run: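 Inhibition was scored as loss of TGF-beta-induced (500 pg/mL final, 18 hours, 37 degrees C) GFP in HEPG2 cells carrying a CAGA-GFP reporter, in DMEM with 1% FBS. Well GFP was summed per cell; Activity was normalised to unstimulated and stimulated DMSO wells, then concentration-response fitting.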
% is scaled to controls: 0 for no effect and ±100 for the full control effect; potency is read from the fitted curve at half-maximal effect.

activity, negative = inhibition, inactive:
Cc1ccc(C=O)cc1Cl 4.35%
O=C(c1ccc(S(=O)(=O)N2CCCC2)cc1)N1CCN(c2ccccc2F)CC1 -7.28%
CCN(C(=O)CN1C(=O)/C(=C/c2ccc(F)cc2)SC1=S)C1CCS(=O)(=O)C1 (stereo not drawn) -28.5%
COc1ccc(-c2cc(NC=O)c3ncc(-c4ccccc4)n3c2)cc1OC -7.58%
CNc1ccc(-c2nc(-c3ccco3)no2)cc1[N+](=O)[O-] -2.19%
CCOC(=O)c1c(S(=O)(=O)Nc2cccc(Cl)c2)c(C)n(C)c1C -1.47%
Cc1nnc(C)n1-c1ccc(C(=O)Nc2cccc(Br)c2)cc1 7.69%
COc1ccc(Cl)cc1S(=O)(=O)N1CCC(c2ccncc2)CC1 -14.5%
COc1ccc(CCNc2nc3c(-c4cccc(F)c4)nnn3c3ccccc23)cc1OC 2.93%
CCN(C(=O)Cn1cc(S(=O)(=O)N2CCN(c3ccccc3F)CC2)c2ccccc2c1=O)c1ccc(C)c(C)c1 -16.8%
COc1cc(OC)c(NC(=O)N2CC3CCCN3c3ccccc32)cc1Cl (stereo not drawn) -0.149%
CCN(CC)CCNC(=O)c1cc2c(=O)oc3ccc(C)cc3c2s1 -1.4%
CCOC(=O)c1[nH]c2ccccc2c1N=C(C)N(CC)CC -13.3%
CCN([C@H](CO)C(C)C)S(=O)(=O)c1ccccc1Br -5.37%
Cc1nnc(SCC(=O)NCc2ccccc2Cl)c2nn(-c3ccccc3)c(C)c12 -6.97%
COc1ccc(-c2cc(NC=O)c3ncc(-c4cccc(C(=O)N(C)C)c4)n3c2)c(OC)c1 4.36%
Cc1ccc(-c2nnc(SCc3ccccc3C)o2)cc1 -13.1%
COc1ccc(CCNC(=O)COC(=O)Cc2cc(OC)c(OC)c(OC)c2)cc1 -3.46%
Cc1noc(C)c1COc1ccc(C(=O)NCCOc2ccccc2)cc1 -6.19%
Cn1c(NCc2cccnc2)nc2cc(-c3ccc(F)cc3)sc2c1=O 17.1%
CCN(c1ncnc2c1cnn2-c1ccc(C)cc1)C1CCCCC1 4.65%
CCOc1ccc(N(CC)C(=O)C2CCN(S(=O)(=O)c3cccc4nonc34)CC2)cc1 10.5%
CCOc1cc(C2C(C(=O)Nc3ccc(OC)cc3)=C(C)Nc3nc(SC)nn32)ccc1O (stereo not drawn) 0.0326%
CN(Cc1ccccc1)S(=O)(=O)c1nnc(NC(=O)c2ccccc2F)s1 -23.1%
Cn1c(=O)c2sccc2n2c(CCC(=O)NCc3ccccc3Cl)nnc12 8.53%
CCOC(=O)c1cccc(NS(=O)(=O)c2cn(C)c(C)n2)c1 1.9%
COc1ccc(-c2c(-c3ccc(OC)cc3O)nc(C)nc2C(F)(F)F)cc1 -4.38%
Cc1ccc2c(=O)cc(C(=O)Nc3sc4c(c3C(=O)NCc3cccnc3)CCCC4)oc2c1 73.5%
COc1ccccc1N1CCN(c2ncnc3onc(-c4ccc(F)cc4)c23)CC1 -2.19%
CCOCCc1nn2c(=O)cc(COC(=O)CNC(=O)c3ccc(C(C)(C)C)cc3)nc2s1 -31.7%
COc1ccc(CCNCc2c(C(=O)O)c(C)n(Cc3cccc(C)c3)c2C)cc1OC 5.3%
COc1cc(OC)c(NC(=O)Cc2ccc(-n3c(C)nc4cccnc43)cc2)cc1Cl 0%
O=C(CSc1ccccc1)Nc1nnc(/C=C/c2ccccc2)s1 4.29%
O=C(Nc1ccc(Cl)cc1)c1cnn2c1NC(=C1CC1)C=C2C(F)F 6.09%
Cc1oc2cc(Br)c(O)c(Br)c2c1C(=O)c1ccccc1 -23%
CCN(CC)C(=O)[C@H]1CC(CC(=O)NCc2ccco2)C(=O)N2CCc3c([nH]c4ccccc34)[C@]12C (stereo partly drawn) -5.13%
COc1cc(C(=O)N2CCN(c3ccc(Nc4ccc(C)cc4)nn3)CC2)cc(OC)c1OC -7.49%
COc1ccc(N2CCN(c3nc(-c4ccccc4F)nc4ccccc34)CC2)cc1 -10.1%
CCN(CC)C(=O)C1=C(C)N(Cc2ccc(F)cc2)C(=O)C(CC(=O)NCc2cccc3ccccc23)C1 (stereo not drawn) -3.47%
COc1ccc(Cl)cc1NC(=O)C(C)Sc1nc2c(c(=O)[nH]1)CCCC2 (stereo not drawn) 2.67%
O=C(Cc1ccc(Cl)cc1)Nc1ccc2nn(-c3ccc(Cl)cc3)nc2c1 -5.09%
Cc1ccccc1-c1nc2scc(CCNC(=O)C(=O)Nc3ccc(F)cc3F)n2n1 -18.3%
COc1ccccc1C1C(C(=O)N2CCCCC2)=C(C)Nc2nc3ccccc3n21 (stereo not drawn) -3.85%
Cc1cc(NC(=O)CC(C)C)cc(-c2nc3ncccc3o2)c1O 15.4%
O=C(Nc1nnc(S(=O)(=O)N2CCOCC2)s1)c1cccc(Br)c1 -20.5%
Cc1cc(Br)ccc1NC(=O)Cn1cnc2sc(C)c(S(=O)(=O)N3CCN(C)CC3)c2c1=O 5.55%
CCOC(=O)N1CCN(c2cc(C)c([N+](=O)[O-])cc2F)CC1 7.48%
Cc1c(C=O)c2ccccc2n1CCOc1ccccc1 -28.7%
Cc1ccc(C)c(S(=O)(=O)N2CCN(C(=O)Nc3ccccc3)CC2)c1 -17.8%
Cc1cccc([C@@H]2[C@@H]3C(=O)N(Cc4ccccc4)C(=O)[C@@H]3[C@]3(C)C(=O)N(c4ccc(Br)cc4)C(=O)N23)c1 -6.57%
COc1cn(CC(=O)Nc2cccc(C)c2C)c(CN2CCCCC2)cc1=O 26.1%
CCc1ccc(NC(=O)c2nn(-c3ccc(C)cc3)c(=O)n(C)c2=O)cc1 -14.4%

Potency, active:
Cc1ccc(NC(=O)Nc2nnc(-c3ccncc3)s2)cc1 11.2 µM
Cc1ccc(Cl)cc1N(C)C(=O)Cn1nc(Cc2cccnc2)c2ccccc2c1=O 12.6 µM
CCN(CC)CCNC(=O)Cn1ncc2c3ccccc3n(Cc3ccccc3C)c2c1=O 14.1 µM
COc1ccccc1-n1nnnc1S(=O)(=O)Cc1ccc(Cl)cc1 7.08 µM
O=C(Nc1ccc(Br)cc1)c1ccc(Br)c(S(=O)(=O)NCc2ccccc2)c1 12.6 µM
O=C(NC1=CC(=O)c2ccccc2C1=O)c1ccccc1 10 µM
C=COC(=O)N1CCN(/[N+]([O-])=N/Oc2ccc([N+](=O)[O-])cc2[N+](=O)[O-])CC1 10 µM
COc1ccc2nc(N3CCN(C(=O)c4ccc([N+](=O)[O-])o4)CC3)sc2c1 10 µM
COc1ccc(/C=C/C(=O)c2ccc(NS(=O)(=O)c3ccc(C)cc3)cc2)cc1O 12.6 µM
COc1cc(/C=C2\Oc3ccc(C#Cc4ccc(O)cc4)cc3C2=O)cc(OC)c1 7.08 µM
Oc1ccc(Cl)cc1C1C=C(c2ccc3c(c2)OCO3)NC(c2ccc(F)c(Br)c2)N1 (stereo not drawn) 10 µM
